Sampled rows, rich in hits. Any-hit rate of the full collection: about 2.2%.
CF NFkB block: cystic fibrosis NF-kB activation inhibition; inhibition, % at 5 µM; actives 0.86% (n = 360,000); KKLEB NF-kB-GFP reporter, PAF-induced, GFP fluorescence overnight;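 active means at least 50% inhibition at 5 µM, scaled per plate between neutral and stimulator controls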;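 further: PAF is a Pseudomonas aeruginosa culture filtrate used as stimulus; plate controls were PAF-stimulated DMSO wells for no effect and unstimulated DMSO wells for full effect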
HIF-2a inh: HIF-2a inhibition | 786-0 RCC cells HIF-2a reporter, luciferase luminescence, overnight | inhibition, % at 18.8 µM | actives 0.72% (n = 360,000);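 active means inhibition of the luminescence signal of 40% or more relative to plate controls, in a single-dose primary screen at 18.75 µM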
hiPSC survival: enhancers of human iPSC single-cell survival. hiPSC single-cell survival, ATPlite luminescence; 100% = ROCK inhibitor wells, 0% = DMSO. actives 0.044% (n = 360,000). survival enhancement, % at 20 µM; in the data active means survival enhancement above about 18%;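 further: cells exposed to compounds for 16 hours before the ATP read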
KKLEB cytotox: CF airway cell cytotoxicity counter-screen; KKLEB CF airway cells viability, ATPlite luminescence, overnight; hits give low values; cells stimulated with P. aeruginosa culture filtrate; activity change (cytotoxicity), % at 5 µM; actives 0.36% (n = 360,000);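 active means corrected activity change at or below -50% at 5 µM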
C8 TRAIL sens: sensitizes caspase-8 expressing cells to TRAIL; NB7+C8 cells + TRAIL, ATPlite viability luminescence; inhibition (viability loss, TRAIL sensitization), % at 10 µM; actives 1% (n = 360,000); AID 624354;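 active means compounds causing at least 50% loss of cell viability in the single-dose screen, relative to plate controls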
PPC-1+TRAIL kill: PPC-1 cancer cell killing with TRAIL present. PPC-1 cells + TRAIL, ATPLite viability luminescence. cell killing (% activity), % at 4 µM or 5 µM. actives 0.41% (n = 220,000);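 active means cell killing above 50% in the first pass at 4 µM, then a duplicate retest at 5 µM averaging 50% or more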;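 further: plate controls were cells with TRAIL plus DMSO for no effect and medium-only wells lacking cells for full effect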
Mdm2 MdmX conf: confirmation of inhibitors of human Mdm2/MdmX interaction, set 2. shares compounds with HIF-2a inh. SaOS-2 split-luciferase Mdm2/MdmX complementation, luminescence. inhibition, % at 8 µM. actives 99% (n = 740);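 active means mean inhibition of the luminescence signal across two replicates at or above 26 percent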
HIF-2a conf: confirmation of HIF-2a inhibitors; shares compounds with HIF-2a inh; 786-0 RCC cells, HIF-2a luciferase reporter luminescence, overnight; inhibition, % at 18.8 µM; actives 56% (n = 1,800); AID 651580;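 active means mean inhibition across four replicates of at least 40 percent at the single tested concentration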
HIF-1a cs: counter-screen for HIF-2a inhibitors: HIF-1a inhibition in MiaPaCa-2 cells; shares compounds with HIF-2a inh; MiaPaCa-2 HIF-1a luciferase reporter, desferoxamine, overnight; inhibition, % at 18.8 µM; actives 72% (n = 1,800);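 active means mean inhibition of the reporter signal across four replicates at the single tested dose of 50% or more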
* = called active by the depositor; · = no result given.

SMILES	CF NFkB block	HIF-2a inh	hiPSC survival	KKLEB cytotox	C8 TRAIL sens	PPC-1+TRAIL kill	HIF-2a conf	HIF-1a cs	others
Cc1nc(NC(=O)CN2CCN(c3cccc(Cl)c3)CC2)sc1C(=O)N(C)C	0	26	0	8	-3	·	·	·
CC(=O)OCC(=O)[C@@]12OC(C)(C)O[C@@H]1C[C@H]1[C@@H]3C[C@H](F)C4=CC(=O)C=C[C@]4(C)[C@@]3(F)[C@@H](O)C[C@@]12C	·	·	·	·	·	17	·	·
Cc1ccc(NC(=O)c2ccc(N3CCOCC3)c([N+](=O)[O-])c2)cc1S(=O)(=O)N1CCOCC1	1	51*	0	-5	31	20	3	59*
Cc1ccc(S(=O)(=O)ON2C(=O)c3ccccc3C2=O)c(C)c1	19	72*	-2	-3	-11	17	59*	-1
CCc1nnc(NC(=O)c2nc(S(=O)(=O)Cc3cccc(C)c3)ncc2Cl)s1	90*	85*	0	-90*	98*	·	·	·	Mdm2 MdmX conf=103*
O=c1[nH]cnc2cc(-c3ccccc3)sc12	19	-181	0	-11	20	30	·	·
CC(=O)Nc1ccc(C(=O)COC(=O)c2ccco2)c(F)c1	-7	2	0	5	0	·	·	·
CCCOc1ccc(C(=O)Nc2ccc(S(=O)(=O)N3C[C@@H]4C[C@@H](C3)c3cccc(=O)n3C4)cc2)cc1	4	15	2	6	13	·	·	·
N#C/C(=C/c1ccc(N2CCCCC2)o1)c1cccc(F)c1	-12	-339	-2	11	17	15	·	·
CCCCOc1ccc(N2C(N)=NC(N)=NC23CCCCC3)cc1	-3	8	0	12	9	·	·	·
Cc1ccc(C2CC(c3cccs3)=NN2C(=O)CCl)cc1 (configuration not stated)	77*	-127	0	-61*	77*	·	·	·	Mdm2 MdmX conf=102*
CN(C)c1ccc(-c2ccc3c(=O)c4ccccc4n(C)c3c2)cn1	-53	-188	2	13	26	·	·	·
COc1ccc(S(=O)(=O)N2CCC(C(=O)NC(c3nc4ccccc4[nH]3)C(C)C)CC2)cc1 (configuration not stated)	16	0	0	-8	1	·	·	·
O=C(c1ccccc1)c1nn(-c2ccc(Cl)cc2)c(=O)cc1C(F)(F)F	-4	46*	-2	-15	23	24	-2	107*	Mdm2 MdmX conf=103*
COc1ccc(-c2c(-c3ccccc3)c(C(=O)C(=O)NCCCN(C)C)n3ccc4cc(OC)c(OC)cc4c23)cc1OC	-2	88*	0	-3	-14	·	6	101*
O=C(Nc1nc(-c2ccc(-c3ccccc3)cc2)cs1)c1cc([N+](=O)[O-])ccc1N1CCOCC1	-5	62*	0	-6	2	25	-78	-7
C=C(CN(C)C)C(=O)c1ccc(C)cc1C	7	90*	-3	-2	18	·	96*	74*
O=S(=O)(Nc1ccc(Cl)cn1)c1ccc2c(c1)OCCO2	-25	5	1	11	-12	·	·	·
Cc1nc2ccc(Cl)cc2n1C	-4	-12	-2	-8	11	·	·	·
O=[N+]([O-])c1cccnc1S(=O)(=O)c1ccccc1	82*	55*	-1	-68*	12	·	20	-1	Mdm2 MdmX conf=102*
C#CCOCCOCCOCCNc1nc(N2CCN(C(=O)[C@H](CCCCN)n3cc(CC(C)O)nn3)CC2)nc(N2CCN(C(=O)[C@H](CCCCN)n3cc(CC(C)O)nn3)CC2)n1 (some centres not stated)	-10	1	0	9	-28	·	·	·
Oc1[nH]c2ccc(Br)cc2c1N=NC(=S)N1CCOCC1	32	68*	0	0	42	34	·	·	Mdm2 MdmX conf=99*
Nc1nc2cc(S(=O)(=O)NC3=NCCCCC3)ccc2s1	-11	41*	0	-4	-12	20	-7	-8
CS(=O)(=O)Nc1cccc(NC(=O)C2Cc3c(-c4cccc(F)c4)ccnc3O2)c1 (configuration not stated)	-11	51*	-3	-13	70*	·	34	89*
O=c1cc(-c2ccccc2Cl)oc2c(NS(=O)(=O)c3ccccc3C(F)(F)F)ccc(O)c12	5	-19	5	-5	-7	0	·	·
SMILES	CF NFkB block	HIF-2a inh	hiPSC survival	KKLEB cytotox	C8 TRAIL sens	PPC-1+TRAIL kill	HIF-2a conf	HIF-1a cs	others
COCCn1c(N)c(C(=O)c2cccc(S(=O)(=O)N3CCCCCC3)c2)c(=O)[nH]c1=O	6	13	0	11	20	·	·	·
CC(=O)c1c(C)oc2ccc(N(C(C)=O)S(=O)(=O)c3ccc(Cl)c([N+](=O)[O-])c3)cc12	42	69*	0	-9	25	35	-1	107*
CC1(Cc2ccc(Cl)cc2)C(=O)Nc2ccc(-c3ccc(F)c(Cl)c3)cc21 (configuration not stated)	21	2	-1	-10	-8	·	·	·
O=C(O)c1ccc(N/N=C/c2ccc(C(F)(F)F)cc2)cc1	6	45*	-1	-2	9	14	68*	33
O=C(Cc1ccccc1)N/N=C/c1cccc([N+](=O)[O-])c1	3	-28	0	-2	2	-9	·	·
Cc1nc(SCc2ccc(C(=O)O)cc2)nc2c1CCCC2	0	82*	-1	0	21	6	89*	62*
COc1ccc(CNC(=O)CCc2c(C)nc3cc(-c4ccccc4OC)nn3c2C)cc1	17	49*	0	0	-4	4	58*	31
Cc1ccc(SCC(=O)OCC(=O)N2CCN(C(=O)c3ccco3)CC2)c(C)c1	17	14	1	-1	8	·	·	·
Fc1ccc(Oc2nc(-c3ccccc3)nnc2C(F)(F)F)cc1	-13	33	0	0	2	13	·	·
O=C1c2ccccc2C(=O)c2c1oc(C(F)(F)F)c2C(=O)c1ccccc1	90*	23	-1	-82*	96*	20	·	·	Mdm2 MdmX conf=94*
O=C(NC(=S)Nc1ccccc1N1CCCC1)c1ccco1	9	76*	0	-6	-28	6	-8	7
COc1ccc([N+](=O)[O-])c(S(=O)(=O)c2ccc(Cl)cc2)n1	102*	60*	0	-47	37	-7	75*	62*	Mdm2 MdmX conf=103*
CCN(CC)CCn1c2ccccc2c2nc3ccc([N+](=O)[O-])cc3cc21	-68	-59	-1	10	20	6	·	·	Mdm2 MdmX conf=83*
CC1(Oc2ccc(CC#N)cc2)CCN(Cc2ccccc2OC(F)F)C1 (configuration not stated)	7	1	-1	-6	9	·	·	·
CC(C)(C)N1C(=O)[C@H]2[C@@H](c3ccc(Br)cc3)N3C(=O)N(c4ccccc4)C(=O)[C@@]3(C)[C@H]2C1=O	4	10	2	-4	-7	·	·	·
Cc1c(CCC(=O)N2CCC(C(=O)O)(c3ccccc3)CC2)c(=O)oc2cc3oc4c(c3cc12)CCCC4	11	63*	-1	4	-15	·	78*	43
